Compounds with a hit are over-represented: about 0.93% of the library has one in this group of screens.
F508del corr: F508del CFTR correction, initial screen, CFBE line, single point; CFBE cells, YFP halide quenching; stimulated with forskolin plus potentiator P3; % fluorescence drop versus neutral controls; activity (quench increase), % at 7.58 µM; 350,000 tested, 0.36% active;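 active = mean added fluorescence quench of at least 8% versus neutral control, with both replicates also reaching 8%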;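 note: cells transiently co-express mutant CFTR-F508del with the halide-sensitive YFP; corrector assay measuring rescue of mutant channel to the surface after 24 h compound exposure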
697 NFkB inh: inhibitors of PMA/ionomycin-induced NF-kB reporter, 697 cells, primary screen, B-cell NF-kB inhibitor project, cell-based, luminescence, uHTS | 697 B-cell NF-kB luciferase reporter, 16 h | inhibition, % at 4 µM | 330,000 tested, 0.33% active | AID 435022, 2010; in the data active = inhibition above about 35%
HIF act: HIF pathway transcriptional activators, primary screen, cell-based, U2OS HRE-luciferase, luminescence | 300,000 tested, 0.32% active | U2OS HRE-luciferase reporter; normalized: DMSO 0%, desferrioxamine 100% | activation, % at 7.5 µM (by protocol);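 active = mean activation of at least 10% of the iron chelator positive control signal, with at least half of replicates also reaching 10%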
Jurkat NFkB inh: inhibitors of induced NF-kB luciferase reporter, primary screen, TCR NF-kB activation inhibitor project, cell-based, luminescence, uHTS; Jurkat, PMA/ionomycin-induced NF-kB luciferase reporter; inhibition, % at 4 µM; AID 435003, 2010; 330,000 tested, 0.53% active; in the data active = inhibition above about 50%
697 NFkB conf: PMA/ionomycin-induced NF-kB reporter inhibitors, 697 retest, confirmation, B-cell NF-kB inhibitor project, cell-based, luminescence, single concentration | shares compounds with 697 NFkB inh | 697 B-cell NF-kB luciferase, 16 h | inhibition, % at 4 µM | 2,000 tested, 35% active | AID 449746, 2010; in the data active = inhibition mostly above about 28%, no sharp cut-off; inactive = mostly below about 22%
* marks the source's active call; other numbers are inactive results; ? = inconclusive; nt = no result shown.

SMILES | F508del corr | 697 NFkB inh | HIF act | Jurkat NFkB inh | 697 NFkB conf
Cc1ccc(-c2csc(N/N=C/c3ccco3)n2)c(C)c1 | nt | -403 | 0 | -89 | -20
COc1ccccc1-c1cc(-c2ccc(C)cc2)nc(SCc2nnc(-c3ccccc3)o2)c1C#N | nt | 6 | -1 | 4 | nt
C[C@@H]1CN([C@@H](C)CO)C(=O)c2cc(NC(=O)c3ccccc3)ccc2O[C@@H](C)CCCCO[C@H]1CN(C)Cc1ccc(C(F)(F)F)cc1 | 2 | nt | nt | nt | nt
C[C@H](CO)N1C[C@H](C)[C@@H](CN(C)S(=O)(=O)c2cn(C)cn2)Oc2cc(C3=CCCCC3)ccc2S1(=O)=O | -1 | nt | nt | nt | nt
CC1CCCCN1S(=O)(=O)c1cnc(Cl)c(Br)c1 (stereo not drawn) | -5 | 16 | 0 | 4 | nt
CC(C)Oc1cc(O)c2c(=O)c(-c3ccc(O)cc3)coc2c1 | 0 | -285 | 4 | -33 | -191
c1ccc(CNc2ccc3ccccc3n2)nc1 | 3 | -265 | 0 | -130 | -194
CCOc1cc(/C=N/NC(=O)C(=O)N/N=C/c2ccc(O)c(OCC)c2)ccc1O | -11 | 8 | -14 | -1 | nt
CCOC(=O)c1c(-c2ccc(C)cc2)csc1NC(=S)NC(=O)c1ccccc1 | nt | -486 | -1 | 3 | 0
CCCOc1ccc(-c2cc3onc(-c4ccccc4)c3c(=O)n2C)cc1 | -1 | -278 | nt | 10 | -370
COc1cccc(S(=O)(=O)Nc2ccc3c(c2)[C@@H]2C[C@@H](CC(=O)NCc4ccccc4F)O[C@H](CO)[C@@H]2O3)c1 | 2 | nt | nt | nt | nt
Cc1nc2cc(-c3cccc(F)c3)nn2c(C)c1CCC(=O)N1CCN(c2ccccn2)CC1 | 5 | 48* | -1 | 16 | 28
O=C(N/N=C/c1sc(N2CCOCC2)nc1-c1ccccc1)c1ccc(O)cc1 | 3 | 31 | 0 | 2 | nt
Cc1ccc(C)c(N2CCN(c3ncnc4c3cnn4-c3ccccc3)CC2)c1 | 3 | nt | nt | nt | nt
CC1(C)CC2CC(C)(CN2S(=O)(=O)c2ccc(C(=O)Nc3ccc(S(=O)(=O)N4CCOCC4)cc3)cc2)C1 (stereo not drawn) | 0 | 54* | 0 | 34 | 35*
CCC(=O)N(C)C[C@@H]1Oc2cc(C3=CCCCC3)ccc2S(=O)(=O)N([C@H](C)CO)C[C@@H]1C | 7 | nt | nt | nt | nt
O=C(CNS(=O)(=O)c1cccc(Cl)c1)Nc1ccc(-c2nc3ccccc3s2)cc1 | nt | -319 | 1 | -127 | -229
COc1ccc2sc(NC(=O)c3ccco3)nc2c1 | 3 | -281 | -1 | -89 | -238
COCCNC(=O)/C(C#N)=C/c1ccc(-c2ccc(OC)cc2[N+](=O)[O-])o1 | nt | 35* | 0 | 1 | 19
C[C@@H]1CN([C@@H](C)CO)C(=O)c2cc(NC(=O)C3CCCCC3)ccc2O[C@@H](C)CCCCO[C@H]1CN(C)S(C)(=O)=O | -1 | nt | nt | nt | nt
Cc1cc(C)c2nc(NC(=O)[C@@H](NC(=O)c3cccc(S(=O)(=O)N4CCOCC4)c3)C(C)C)sc2c1 | -5 | 54* | -1 | 10 | 54*
COc1cccc(C#Cc2ccc([C@H]3[C@H]4CN(S(=O)(=O)c5ccccc5C)CC(=O)N4[C@H]3CO)cc2)c1 | 4 | nt | nt | nt | nt
CO[C@@H]1CN(C)C(=O)c2cc(NC(=O)C3CC3)ccc2OC[C@@H](C)N(C(=O)C2CCCCC2)C[C@H]1C | 3 | nt | nt | nt | nt
CCS(=O)(=O)N1CCC2(CC1)CN(Cc1ccccc1)[C@@H](CO)c1c2c2ccc(OC)cc2n1C | 4 | nt | nt | nt | nt
CCc1ccc(/C=C2\SC(=S)N(CCCC(=O)Nc3ccccn3)C2=O)cc1 | nt | 76* | -4 | 14 | 58*
SMILES | F508del corr | 697 NFkB inh | HIF act | Jurkat NFkB inh | 697 NFkB conf
O=C(c1ccccc1F)N1C[C@H]2[C@@H](c3ccccc31)[C@H](CO)N2C(=O)c1ccccc1 | 1 | nt | nt | nt | nt
COc1ccc(C2NN=C(c3ccc(C)cc3)S2)cc1 (stereo not drawn) | 0 | nt | ? | nt | nt
COc1ccc(/C=N/NC(=O)c2nc(-c3ccccc3)n(-c3ccccc3)n2)cc1 | -1 | -1 | 1 | 5 | nt
O=C(Nc1nc2c(Br)cc(Br)cc2c(=O)s1)c1ccco1 | 5 | 36* | 0 | 15 | 37*
CCc1ccc(CC2S/C(=C(\C#N)C(C)=O)NC2=O)cc1 (stereo not drawn) | nt | -184 | 1 | -6 | nt
CC(C)(C)c1ccc(C(=O)Nc2ccc(N3CCOCC3)cc2)cc1 | -1 | -84 | 1 | 6 | nt
CC1CCN(c2c(NCc3ccc(C(=O)N4CCN(C5CCCCC5)CC4)cc3)c(=O)c2=O)CC1 | -1 | 10 | 0 | 10 | nt
O=C(NC(=O)N1CCN(C(c2ccccc2)c2ccccc2)CC1)c1ccccc1 | -1 | 36* | 0 | -7 | -14
